The panel holds about 79,000 compounds, 15% with a hit somewhere; the sample as a whole holds those more often. Active and inactive are the calls of the source. Rule as the data show it: active = growth inhibition above about 70%; inactive = the rest.
Experiments:
[1] = NCI Yeast Anticancer Drug Screen. Data for the rad52 strain (AID 147);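 also: 0% = growth of vehicle-treated control cultures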; conditions: S. cerevisiae rad52 mutant growth inhibition, hits give high values
Procedure, shortened: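 Growth of repair-deficient yeast cells was compared between compound-treated and vehicle-treated cultures to give percent inhibition.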

[2] = NCI Yeast Anticancer Drug Screen. Data for the wt1 strain (AID 149);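 also: 0% = growth of vehicle-treated wt1 cultures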; conditions: S. cerevisiae wt1 strain (SPY 50644) growth inhibition, hits give high values
Procedure, shortened: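 The wt1 strain was treated with compounds, and growth was compared with vehicle-treated cultures to give inhibition.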

[3] = NCI Yeast Anticancer Drug Screen. Data for the rad50EPP+ strain (AID 151);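 also: 0% = growth of vehicle-treated control cultures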; conditions: S. cerevisiae rad50 mutant strain, hits give high values
Procedure, shortened: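 Measured: growth inhibition of rad50EPP+ yeast. Reference: vehicle-treated controls. Screen uses strains with defined genetic alterations in DNA damage repair or cell cycle control.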

[4] = NCI Yeast Anticancer Drug Screen. Data for the mgt1 strain (AID 153); conditions: S. cerevisiae mgt1 mutant growth inhibition, hits give high values
Procedure, shortened: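 Compounds were applied to mgt1 mutant yeast, and growth was then compared against vehicle-treated control cultures to give percent inhibition.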

[5] = NCI Yeast Anticancer Drug Screen. Data for the rad50 strain (AID 155);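 also: 0% = growth of vehicle-only cultures of the same strain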; conditions: S. cerevisiae rad50 strain growth inhibition, hits give high values
Procedure, shortened: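 Cells are treated with compound, grown, and their growth is then scored against vehicle-only cultures of the same repair-deficient yeast strain.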

[6] = NCI Yeast Anticancer Drug Screen. Data for the mec2-1 strain (AID 157); conditions: S. cerevisiae mec2-1 strain, hits give high values
Procedure, shortened: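 Compounds were applied to mec2-1 yeast cells. Their growth was then compared with that of vehicle-treated cultures to give growth inhibition.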

[7] = NCI Yeast Anticancer Drug Screen. Data for the rad14 strain (AID 159);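 also: 0% = growth of vehicle-treated control cultures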; conditions: S. cerevisiae rad14 strain growth inhibition, hits give high values
Procedure, shortened: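 Readout: yeast growth inhibition, referenced to vehicle-only cultures. Strain bears a defined alteration in DNA damage repair.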

[8] = NCI Yeast Anticancer Drug Screen. Data for the sgs1 mgt1 strain (AID 161);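 also: 0% = growth of cultures given vehicle only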; conditions: S. cerevisiae sgs1 mgt1 strain, hits give high values
Procedure, shortened: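 Yeast cells carrying a defined DNA-repair defect were exposed to test compounds. Growth inhibition was measured relative to vehicle-treated controls.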

[9] = NCI Yeast Anticancer Drug Screen. Data for the CLN2oe strain (AID 163);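 also: 0% = growth of vehicle-only control cultures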; conditions: S. cerevisiae CLN2oe strain, hits give high values
Procedure, shortened: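 Cells of an engineered yeast line with disturbed cell-cycle regulation are treated with compound. Inhibition of growth is then calculated relative to the vehicle-treated reference.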

[10] = NCI Yeast Anticancer Drug Screen. Data for the cln2 rad14 strain (AID 165);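 also: 0% = growth equal to vehicle treated cultures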; conditions: S. cerevisiae cln2 rad14 strain, hits give high values
Procedure, shortened: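 Strain: cln2 rad14 yeast, altered in cell cycle control and DNA damage repair. Read-out: growth inhibition vs vehicle.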

[11] = NCI Yeast Anticancer Drug Screen. Data for the bub3 strain (AID 167); conditions: S. cerevisiae bub3 mutant strain, hits give high values
Procedure, shortened: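 Part of a panel of yeast mutants defective in DNA damage repair or cell cycle regulation. Each strain is grown with compound, and inhibition is calculated relative to solvent-treated cultures.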

[12] = NCI Yeast Anticancer Drug Screen. Data for the wt2 strain (AID 169);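 also: 0% = growth of vehicle-treated yeast cultures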; conditions: S. cerevisiae wt2 strain growth inhibition, hits give high values
Procedure, shortened: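 Growth of compound-treated yeast is measured and expressed as inhibition relative to vehicle-only controls.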

[13] = NCI Yeast Anticancer Drug Screen. Data for the mlh1 strain (AID 171);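 also: 0% = growth of vehicle-treated control cultures of the same strain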; conditions: S. cerevisiae mlh1 strain growth inhibition, hits give high values
Procedure, shortened: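 Test agents were incubated with yeast bearing a defined DNA damage repair or cell cycle control alteration; values are growth inhibition normalised to vehicle-treated cultures.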

[14] = NCI Yeast Anticancer Drug Screen. Data for the sgs1 strain (AID 173);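 also: 0% = growth of vehicle-only control cultures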; conditions: S. cerevisiae sgs1 mutant, hits give high values
Procedure, shortened: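 Strain with an altered DNA repair or cell cycle pathway exposed to compound. Growth then measured. Value = inhibition versus vehicle control.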

[15] = NCI Yeast Anticancer Drug Screen. Data for the mlh1 rad18 strain (AID 175); conditions: S. cerevisiae mlh1 rad18 strain growth inhibition, hits give high values
Procedure, shortened: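 A repair-deficient yeast strain is exposed to test compound, and growth is scored relative to vehicle-treated controls.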

[16] = NCI Yeast Anticancer Drug Screen. Data for the rad18 strain (AID 177); conditions: S. cerevisiae rad18 mutant growth inhibition, hits give high values
Procedure, shortened: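 DNA-repair-defective yeast; compound treatment; growth inhibition scored against vehicle.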

[17] = at 5.0 µM (retest, dose inferred, filed as 0.5)
[18] = at 50.0 µM (retest, dose inferred, filed as 5.0)

Measured: growth inhibition

O=[N+]([O-])c1ccc([N+]2=NC(c3ccccc3)=NN(c3ccccc3)C2)cc1
active: [4]; at 100.0 µM 95% | [7]; at 100.0 µM 93% | [8]; at 50.0 µM 74.5% | [11]; [18] 91% | [11]; at 50.0 µM 78% | [11]; at 100.0 µM 87% | [12]; at 100.0 µM 95% | [13]; at 100.0 µM 93% | [14]; at 100.0 µM 91% | [15]; at 50.0 µM 80.5% | [16]; at 100.0 µM 70%
inactive: [1]; at 1.2 µM 8% | [1]; at 3.7 µM 11% | [1]; at 11.0 µM 10% | [1]; at 33.0 µM 14% | [1]; at 100.0 µM 56% | [2]; at 1.2 µM 3% | [2]; at 3.7 µM 5% | [2]; at 11.0 µM 4% | [2]; at 33.0 µM 3% | [2]; at 100.0 µM 51% | [3]; at 1.2 µM 6% | [3]; at 3.7 µM 12% | [3]; at 11.0 µM 21% | [3]; at 33.0 µM 22% | [3]; at 100.0 µM 20% | [4]; at 1.2 µM 6% | [4]; at 3.7 µM 5% | [4]; at 11.0 µM 7% | [4]; at 33.0 µM 21% | [5]; at 1.2 µM 5% | [5]; at 3.7 µM -6% | [5]; [17] 1% | [5]; at 11.0 µM -9% | [5]; at 33.0 µM 15% | [5]; [18] 30% | [5]; at 50.0 µM 67.3% | [5]; at 100.0 µM 63% | [6]; at 1.2 µM -2% | [6]; at 3.7 µM -2% | [6]; [17] -9% | [6]; at 11.0 µM 0% | [6]; at 33.0 µM 9% | [6]; [18] 6% | [6]; at 50.0 µM 18.4% | [6]; at 100.0 µM 42% | [7]; at 1.2 µM 4% | [7]; at 3.7 µM 8% | [7]; at 11.0 µM 20% | [7]; at 33.0 µM 44% | [8]; [17] -1% | [8]; [18] 17% | [9]; at 1.2 µM -5% | [9]; at 3.7 µM -3% | [9]; at 11.0 µM -2% | [9]; at 33.0 µM 2% | [9]; at 100.0 µM 40% | [10]; [17] 9% | [10]; [18] 20% | [10]; at 50.0 µM 21.4% | [11]; at 1.2 µM -2% | [11]; at 3.7 µM 0% | [11]; [17] 10% | [11]; at 11.0 µM 12% | [11]; at 33.0 µM 30% | [12]; at 1.2 µM 0% | [12]; at 3.7 µM 2% | [12]; at 11.0 µM 1% | [12]; at 33.0 µM 11% | [13]; at 1.2 µM 1% | [13]; at 3.7 µM 4% | [13]; at 11.0 µM 6% | [13]; at 33.0 µM 19% | [14]; at 1.2 µM 0% | [14]; at 3.7 µM 1% | [14]; at 11.0 µM 2% | [14]; at 33.0 µM 28% | [15]; [17] -2% | [15]; [18] 48% | [16]; at 1.2 µM 3% | [16]; at 3.7 µM 4% | [16]; at 11.0 µM 2% | [16]; at 33.0 µM 11%

Fc1ccc(NC(=S)SCc2ccc(Cl)c(Cl)c2)cc1F
active: [1]; at 33.0 µM 89% | [1]; at 100.0 µM 98% | [2]; at 33.0 µM 99% | [2]; at 100.0 µM 98% | [3]; at 33.0 µM 98% | [3]; at 100.0 µM 98% | [4]; at 33.0 µM 97% | [4]; at 100.0 µM 98% | [5]; [18] 98% | [5]; at 50.0 µM 90.3% | [5]; at 100.0 µM 97% | [6]; [18] 98% | [6]; at 50.0 µM 93.2% | [6]; at 100.0 µM 99% | [7]; at 33.0 µM 99% | [7]; at 100.0 µM 98% | [8]; [18] 98% | [8]; at 50.0 µM 90% | [9]; at 33.0 µM 80% | [9]; at 100.0 µM 97% | [10]; [18] 97% | [10]; at 50.0 µM 90.5% | [11]; at 33.0 µM 98% | [11]; [18] 97% | [11]; at 50.0 µM 90.8% | [11]; at 100.0 µM 98% | [12]; at 33.0 µM 99% | [12]; at 100.0 µM 99% | [13]; at 33.0 µM 99% | [13]; at 100.0 µM 98% | [14]; at 33.0 µM 99% | [14]; at 100.0 µM 97% | [15]; [18] 97% | [15]; at 50.0 µM 90.6% | [16]; at 33.0 µM 98% | [16]; at 100.0 µM 98%
inactive: [1]; at 1.2 µM -6% | [1]; at 3.7 µM -8% | [1]; at 11.0 µM 17% | [2]; at 1.2 µM -4% | [2]; at 3.7 µM 12% | [2]; at 11.0 µM 33% | [3]; at 1.2 µM -2% | [3]; at 3.7 µM 25% | [3]; at 11.0 µM 60% | [4]; at 1.2 µM -3% | [4]; at 3.7 µM -4% | [4]; at 11.0 µM 0% | [5]; at 1.2 µM -15% | [5]; at 3.7 µM -9% | [5]; [17] 66% | [5]; at 11.0 µM 45% | [5]; at 33.0 µM -12% | [6]; at 1.2 µM -4% | [6]; at 3.7 µM -4% | [6]; [17] 18% | [6]; at 11.0 µM -4% | [6]; at 33.0 µM 60% | [7]; at 1.2 µM 3% | [7]; at 3.7 µM 5% | [7]; at 11.0 µM 24% | [8]; [17] 25% | [9]; at 1.2 µM -7% | [9]; at 3.7 µM -10% | [9]; at 11.0 µM -11% | [10]; [17] -2% | [11]; at 1.2 µM -2% | [11]; at 3.7 µM -4% | [11]; [17] 1% | [11]; at 11.0 µM 21% | [12]; at 1.2 µM 10% | [12]; at 3.7 µM 13% | [12]; at 11.0 µM 64% | [13]; at 1.2 µM -13% | [13]; at 3.7 µM -7% | [13]; at 11.0 µM 27% | [14]; at 1.2 µM -5% | [14]; at 3.7 µM -1% | [14]; at 11.0 µM 44% | [15]; [17] 33% | [16]; at 1.2 µM -9% | [16]; at 3.7 µM -6% | [16]; at 11.0 µM 30%

Reference: PubChem BioAssay (NCI)
